The panel holds about 79,000 compounds, 15% with a hit somewhere; the sample as a whole holds those more often. Values without a mark were called inactive. No stated cut-off is given here; in the data, active means growth inhibition above about 70%; inactive means the rest.
Test: NCI Yeast Anticancer Drug Screen. Data for the sgs1 mgt1 strain (AID 161);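 further: 0% = growth of cultures given vehicle only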
Conditions: S. cerevisiae sgs1 mgt1 strain, at 50.0 µM, active compounds read high
Outline: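 Growth of a repair-deficient yeast mutant was monitored after compound treatment and expressed as inhibition relative to vehicle-treated cultures.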

SMILES | growth inhibition [%]
O=C(O)CNc1ncnc2[nH]ncc12 | 2.85
CCCCCCCC/C=C\CCCCCCCC(=O)OC | 49.3
NC(=O)/C(=C\c1ccncc1)c1cccc2ccccc12 | -41.1
CC(=O)OCN(C)N=Nc1ccc(C(C)=O)cc1 | -27.8
CC(NC(=O)OCc1ccccc1)NC(=O)OC(C)(C)C (stereo not given) | -18.9
N#CC1=C(N2CCCC2)NC(=O)CC1=O | -0.6
Cc1cc([NH-])c([NH-])cc1C.[Cl][Pt+2][Cl] | -0.15
CC(=O)CC(=O)Nc1cccc(C)c1 | 2.8
Cc1sc2c(c1C)C(=O)c1cccn1-2 | -21.6
O=C(O)CCC(C(=O)O)N1C(=O)C2C3CCC(C3)C2C1=O (stereo not given) | -36.2
COC(=O)C(=O)c1c(C2CC2)[nH]c2[nH]n(-c3ccccc3)c(=O)c2c1=O | 12.4
CS(=O)(=O)OCC(O)C(O)C(OS(C)(=O)=O)C(O)COS(C)(=O)=O (stereo not given) | -7.75
O/N=C/c1ncccc1C1OCCO1 | -2.35
NC(=S)SCCC(=O)N1CCCC1 | -9.55
Cc1ccc(NC(=O)C(C)C)cc1 | -13.4
CN(C)NC(=O)Oc1ccc(Cl)cc1 | -11.4
CC(C)(C)C([O-])=C1C(=O)c2ccccc2C1=O.CC(C)(C)C([O-])=C1C(=O)c2ccccc2C1=O.CC[O-].CC[O-].[Ti+4] | 57.4
C[n+]1cccc(C(=O)c2ccccc2)c1 | 0.65
CC(O[Si](C)(C)C(C)(C)C)[C@H](NC(=O)OCC(Cl)(Cl)Cl)C(=O)O (stereo not given in full) | -17.1
O=C1NCC2(CCCCCC2)O1 | 13.2

SMILES | growth inhibition [%]
COc1cc([N+](=O)[O-])ccc1NC(=O)C(Br)C(Br)C(=O)O (stereo not given) | -12.5
COc1ccc2c(c1)OCCN(C)OC2c1cccc(Cl)c1 (stereo not given) | -7.15
O=C(NC1CC1)c1ccccc1 | 4.7
Nc1ccn(CCC(COCc2ccccc2)COCc2ccccc2)c(=O)n1 | 0.75
CC(=Nc1cccc2ccccc12)c1c(O)cc(C)oc1=O | 15.2
CCCO[C@@H]1[C@@H](OC(C)=O)[C@@H](OC(C)=O)C(C)(C)/C=C/[C@H](C)C(=O)[C@@]2(OC(C)=O)C[C@@](C)(OC(C)=O)[C@H](OC(C)=O)[C@@H]2[C@H]2OC(=O)CC[C@@]12OC(=O)c1ccccc1 | -56.5
CC(=O)C1CCC2C3C=C(C)C4=CC(=O)CCC4(C)C3(F)C(=O)CC12C (stereo not given) | 6
Cc1[nH]c2cc([N+](=O)[O-])ccc2c1C | -10.1
O=C(O)c1ccc2ccc(F)cc2c1Cc1ccccc1 | 12.9
C/C=C/C(=O)Nc1cc(Cl)ccc1C | -4.95
O=C(O)c1cc(=O)[nH]c(SCc2ccc(Cl)cc2Cl)n1 | -7.05
OCC1OC(Nc2ccc(F)cc2)C(O)C1O (stereo not given) | -1.3
FC(F)(F)C(c1ccc(Cl)cc1)c1ccc(Cl)cc1 | 40.6
Cc1ccc(-n2c(=O)nc([O-])[n+]3ccccc23)cc1 | -7.95
COc1ccc(OCC(C)(C)O)cc1 | 5.6
CS(=O)(=O)Oc1ncc(Cl)cc1Cl | -1.85
O=S(=O)(Nc1ccccc1)c1cc(O)ccc1O | -9.75
CCCC(=O)C(C)C(=O)CC (stereo not given) | -15.7
COc1ccccc1N=NNc1ccc(S(=O)(=O)NC(C)=O)cc1 | -1.1
COC(=O)CCCCCCCCCCCCC1C=CCC1 (stereo not given) | 11.4

Test: NCI Yeast Anticancer Drug Screen. Data for the cln2 rad14 strain (AID 165);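 further: 0% = growth equal to vehicle treated cultures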
Conditions: S. cerevisiae cln2 rad14 strain, at 50.0 µM, active compounds read high
Outline: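 Yeast carrying cln2 and rad14 alterations (cell cycle control and DNA damage repair) were exposed to compounds. Growth inhibition was measured against vehicle-treated controls.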

SMILES | growth inhibition [%]
O=C(O)CNc1ncnc2[nH]ncc12 | 3.8
CCCCCCCC/C=C\CCCCCCCC(=O)OC | -32.1
NC(=O)/C(=C\c1ccncc1)c1cccc2ccccc12 | -3.35
CC(=O)OCN(C)N=Nc1ccc(C(C)=O)cc1 | -22.7
CC(NC(=O)OCc1ccccc1)NC(=O)OC(C)(C)C (stereo not given) | -13.2
N#CC1=C(N2CCCC2)NC(=O)CC1=O | 35.6
Cc1cc([NH-])c([NH-])cc1C.[Cl][Pt+2][Cl] | -0.3
CC(=O)CC(=O)Nc1cccc(C)c1 | 5.3
Cc1sc2c(c1C)C(=O)c1cccn1-2 | -2.8
O=C(O)CCC(C(=O)O)N1C(=O)C2C3CCC(C3)C2C1=O (stereo not given) | -16
COC(=O)C(=O)c1c(C2CC2)[nH]c2[nH]n(-c3ccccc3)c(=O)c2c1=O | -9.2
CS(=O)(=O)OCC(O)C(O)C(OS(C)(=O)=O)C(O)COS(C)(=O)=O (stereo not given) | 21.3
O/N=C/c1ncccc1C1OCCO1 | 9.8
NC(=S)SCCC(=O)N1CCCC1 | -19.6
Cc1ccc(NC(=O)C(C)C)cc1 | -24.2
CN(C)NC(=O)Oc1ccc(Cl)cc1 | -4.55
CC(C)(C)C([O-])=C1C(=O)c2ccccc2C1=O.CC(C)(C)C([O-])=C1C(=O)c2ccccc2C1=O.CC[O-].CC[O-].[Ti+4] | 47.3
C[n+]1cccc(C(=O)c2ccccc2)c1 | 12.1
CC(O[Si](C)(C)C(C)(C)C)[C@H](NC(=O)OCC(Cl)(Cl)Cl)C(=O)O (stereo not given in full) | 26.1
O=C1NCC2(CCCCCC2)O1 | 4.95

SMILES | growth inhibition [%]
COc1cc([N+](=O)[O-])ccc1NC(=O)C(Br)C(Br)C(=O)O (stereo not given) | -28.1
COc1ccc2c(c1)OCCN(C)OC2c1cccc(Cl)c1 (stereo not given) | -5.15
O=C(NC1CC1)c1ccccc1 | -5.9
Nc1ccn(CCC(COCc2ccccc2)COCc2ccccc2)c(=O)n1 | -5.6
CC(=Nc1cccc2ccccc12)c1c(O)cc(C)oc1=O | 20.9
CCCO[C@@H]1[C@@H](OC(C)=O)[C@@H](OC(C)=O)C(C)(C)/C=C/[C@H](C)C(=O)[C@@]2(OC(C)=O)C[C@@](C)(OC(C)=O)[C@H](OC(C)=O)[C@@H]2[C@H]2OC(=O)CC[C@@]12OC(=O)c1ccccc1 | -16.1
CC(=O)C1CCC2C3C=C(C)C4=CC(=O)CCC4(C)C3(F)C(=O)CC12C (stereo not given) | -13.1
Cc1[nH]c2cc([N+](=O)[O-])ccc2c1C | 21.8
O=C(O)c1ccc2ccc(F)cc2c1Cc1ccccc1 | 8.3
C/C=C/C(=O)Nc1cc(Cl)ccc1C | -52.1
O=C(O)c1cc(=O)[nH]c(SCc2ccc(Cl)cc2Cl)n1 | -10.2
OCC1OC(Nc2ccc(F)cc2)C(O)C1O (stereo not given) | 30.1
FC(F)(F)C(c1ccc(Cl)cc1)c1ccc(Cl)cc1 | 34.5
Cc1ccc(-n2c(=O)nc([O-])[n+]3ccccc23)cc1 | -24.8
COc1ccc(OCC(C)(C)O)cc1 | 0.2
CS(=O)(=O)Oc1ncc(Cl)cc1Cl | 14.5
O=S(=O)(Nc1ccccc1)c1cc(O)ccc1O | -12.1
CCCC(=O)C(C)C(=O)CC (stereo not given) | 4.3
COc1ccccc1N=NNc1ccc(S(=O)(=O)NC(C)=O)cc1 | -0.6
COC(=O)CCCCCCCCCCCCC1C=CCC1 (stereo not given) | 9.25

Reference: PubChem BioAssay (NCI)
